The full data set covers some 8,800 targets. This sample favours those with a hit. About 0.5% of all pairs of compound and target were hits. Unmarked numbers belong to inactive results.
Experiments:
Assay in all cases: log2 fold change, soluble protein after heating vs DMSO (PISA); higher = thermal stabilisation; K562 lysate, 10 uM; active = over 0.2 and 3.5 SD of the protein, either way, in both replicates (recomputed)
[1] = compound: CS(=O)(=O)CCNCc1ccc(-c2ccc3ncnc(Nc4ccc(OCc5cccc(F)c5)c(Cl)c4)c3c2)o1 [lapatinib]
Procedure, shortened: (§1)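 Soluble protein was defined as the supernatant remaining after 21,000xg for 90 min, following pooling of heated aliquots and adjustment to 0.5% NP-40 at 4°C. Before that, crude K562 extract at 1 mg/mL protein in PBS pH 7.4 with 1 mM MgCl2 was treated with 10 μM compound for 30 min and heated for 3 min across 48°C-58°C. Quantification used TMTpro 16plex LC-MS/MS with channel sums equalised, and values are log-two fold changes in thermal stability relative to solvent controls from duplicates.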

[2] = compound: CS(=O)(=O)N1CCN(Cc2cc3nc(-c4cccc5[nH]ncc45)nc(N4CCOCC4)c3s2)CC1 [pictilisib]
Procedure, shortened: as §1

[3] = compound: C[C@@H](Oc1cc(-c2cnn(C3CCNCC3)c2)cnc1N)c1c(Cl)ccc(F)c1Cl [crizotinib]
Procedure, shortened: as §1

[4] = compound: C[C@H](C1=CC=C(C=C1)C(=O)NC2=C3C=CNC3=NC=C2)N
Procedure, shortened: as §1

[5] = compound: C[C@H](Nc1ncnc2nc[nH]c12)c1cc2cccc(Cl)c2c(=O)n1-c1ccccc1 [duvelisib]
Procedure, shortened: as §1

[6] = compound: Cc1cc(Nc2cc(CN3CCOCC3)c3nc(C)c(Cc4ccc(Cl)cc4F)n3n2)n[nH]1 [gandotinib]
Procedure, shortened: as §1

[7] = compound: Cc1cc(Nc2cc(N3CCN(C)CC3)nc(Sc3ccc(NC(=O)C4CC4)cc3)n2)n[nH]1 [tozasertib]
Procedure, shortened: as §1

[8] = compound: Cc1ccc(-n2nc(C(C)(C)C)cc2NC(=O)Nc2ccc(OCCN3CCOCC3)c3ccccc23)cc1 [doramapimod]
Procedure, shortened: as §1

[9] = compound: Cc1ccc(NC(=O)c2ccc(CN3CC[C@H](N(C)C)C3)c(C(F)(F)F)c2)cc1Nc1nccc(-c2cncnc2)n1 [bafetinib]
Procedure, shortened: as §1

[10] = compound: Cc1cccc(CC(=O)N2CCc3c2ccc(-c2cn(C)c4ncnc(N)c24)c3F)n1
Procedure, shortened: as §1

Sequence of UniProt P09429 (P09429 whole entry, looked up): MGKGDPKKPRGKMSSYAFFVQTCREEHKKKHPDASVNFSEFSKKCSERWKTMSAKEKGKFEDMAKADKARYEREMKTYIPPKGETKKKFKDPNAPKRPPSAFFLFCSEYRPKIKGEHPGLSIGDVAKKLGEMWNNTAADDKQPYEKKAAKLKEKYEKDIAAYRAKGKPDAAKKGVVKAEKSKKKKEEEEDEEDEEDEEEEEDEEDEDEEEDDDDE
Sequence of UniProt A6NDN3 (A6NDN3 whole entry, looked up): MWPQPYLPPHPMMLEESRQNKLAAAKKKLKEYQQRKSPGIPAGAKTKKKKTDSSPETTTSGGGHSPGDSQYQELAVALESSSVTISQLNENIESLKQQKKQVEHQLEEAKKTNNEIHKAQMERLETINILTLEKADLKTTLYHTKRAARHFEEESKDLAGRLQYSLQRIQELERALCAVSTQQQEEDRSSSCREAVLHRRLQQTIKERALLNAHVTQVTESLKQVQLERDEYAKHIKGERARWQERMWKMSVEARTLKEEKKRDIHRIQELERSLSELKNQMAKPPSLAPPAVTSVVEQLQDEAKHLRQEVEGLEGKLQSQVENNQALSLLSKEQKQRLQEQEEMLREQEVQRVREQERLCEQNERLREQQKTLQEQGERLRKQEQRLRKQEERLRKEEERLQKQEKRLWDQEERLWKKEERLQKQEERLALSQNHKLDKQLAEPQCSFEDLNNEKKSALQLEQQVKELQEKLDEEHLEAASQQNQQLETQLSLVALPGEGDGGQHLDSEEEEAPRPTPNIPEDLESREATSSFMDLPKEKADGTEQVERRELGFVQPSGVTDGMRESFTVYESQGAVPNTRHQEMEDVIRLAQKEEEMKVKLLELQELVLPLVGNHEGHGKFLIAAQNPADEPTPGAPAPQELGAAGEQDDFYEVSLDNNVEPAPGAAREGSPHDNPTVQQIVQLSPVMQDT
Sequence of UniProt O00425 (O00425 whole entry, looked up): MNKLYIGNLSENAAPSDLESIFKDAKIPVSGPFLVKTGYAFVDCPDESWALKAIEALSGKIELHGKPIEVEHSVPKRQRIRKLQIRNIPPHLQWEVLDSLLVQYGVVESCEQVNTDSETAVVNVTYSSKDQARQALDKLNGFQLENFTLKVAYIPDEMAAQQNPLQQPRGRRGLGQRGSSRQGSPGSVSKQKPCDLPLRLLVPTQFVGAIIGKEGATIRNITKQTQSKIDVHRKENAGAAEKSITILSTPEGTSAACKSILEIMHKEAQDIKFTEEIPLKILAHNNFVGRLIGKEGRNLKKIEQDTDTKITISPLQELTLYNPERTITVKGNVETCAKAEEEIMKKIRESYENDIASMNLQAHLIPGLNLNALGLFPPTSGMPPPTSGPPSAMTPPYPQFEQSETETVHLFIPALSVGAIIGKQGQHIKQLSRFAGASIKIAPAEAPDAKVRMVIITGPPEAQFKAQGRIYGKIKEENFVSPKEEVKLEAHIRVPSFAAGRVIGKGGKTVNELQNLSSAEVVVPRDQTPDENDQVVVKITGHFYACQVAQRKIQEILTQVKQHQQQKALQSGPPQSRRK
Sequence of UniProt P19367 (P19367 whole entry, looked up): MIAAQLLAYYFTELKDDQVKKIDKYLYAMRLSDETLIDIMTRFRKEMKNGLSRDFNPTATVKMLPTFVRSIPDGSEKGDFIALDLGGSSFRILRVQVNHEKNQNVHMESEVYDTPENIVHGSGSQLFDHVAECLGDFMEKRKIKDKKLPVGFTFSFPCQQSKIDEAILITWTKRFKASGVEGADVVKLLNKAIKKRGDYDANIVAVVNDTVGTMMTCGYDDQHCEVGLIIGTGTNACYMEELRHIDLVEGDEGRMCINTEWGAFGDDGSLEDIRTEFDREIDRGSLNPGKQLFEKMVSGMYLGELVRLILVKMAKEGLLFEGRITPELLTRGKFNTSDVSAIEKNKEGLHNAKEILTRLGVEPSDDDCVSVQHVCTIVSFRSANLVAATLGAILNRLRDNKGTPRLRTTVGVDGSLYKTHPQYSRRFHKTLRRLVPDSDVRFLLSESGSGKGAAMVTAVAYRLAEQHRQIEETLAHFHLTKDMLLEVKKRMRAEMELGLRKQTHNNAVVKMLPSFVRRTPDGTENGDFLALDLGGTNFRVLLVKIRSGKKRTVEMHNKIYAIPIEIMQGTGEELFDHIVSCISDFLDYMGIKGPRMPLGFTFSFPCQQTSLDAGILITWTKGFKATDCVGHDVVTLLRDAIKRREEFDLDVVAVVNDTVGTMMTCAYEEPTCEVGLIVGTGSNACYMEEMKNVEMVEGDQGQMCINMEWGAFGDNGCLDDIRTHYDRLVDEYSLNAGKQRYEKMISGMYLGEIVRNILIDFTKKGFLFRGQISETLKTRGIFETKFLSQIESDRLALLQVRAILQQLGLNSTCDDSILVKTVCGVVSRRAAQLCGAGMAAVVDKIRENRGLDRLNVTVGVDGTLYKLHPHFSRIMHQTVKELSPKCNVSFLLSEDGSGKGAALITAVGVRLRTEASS
Sequence of UniProt O94927 (O94927 whole entry, looked up): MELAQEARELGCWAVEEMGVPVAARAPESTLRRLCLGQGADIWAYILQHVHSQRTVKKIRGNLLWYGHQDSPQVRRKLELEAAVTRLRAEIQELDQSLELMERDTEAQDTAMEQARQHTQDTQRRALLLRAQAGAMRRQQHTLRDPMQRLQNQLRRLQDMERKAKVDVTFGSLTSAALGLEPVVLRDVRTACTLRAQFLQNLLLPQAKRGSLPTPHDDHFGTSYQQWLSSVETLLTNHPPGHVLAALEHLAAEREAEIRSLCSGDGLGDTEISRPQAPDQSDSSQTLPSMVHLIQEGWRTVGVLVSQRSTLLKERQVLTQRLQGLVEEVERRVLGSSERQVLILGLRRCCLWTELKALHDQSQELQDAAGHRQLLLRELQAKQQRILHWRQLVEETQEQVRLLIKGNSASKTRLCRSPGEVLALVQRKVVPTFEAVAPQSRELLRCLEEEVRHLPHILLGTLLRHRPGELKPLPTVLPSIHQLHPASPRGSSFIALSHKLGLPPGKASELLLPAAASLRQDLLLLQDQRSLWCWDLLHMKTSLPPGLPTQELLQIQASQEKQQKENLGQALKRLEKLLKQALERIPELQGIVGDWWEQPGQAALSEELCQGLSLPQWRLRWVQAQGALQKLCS
Sequence of UniProt P43250 (P43250 whole entry, looked up): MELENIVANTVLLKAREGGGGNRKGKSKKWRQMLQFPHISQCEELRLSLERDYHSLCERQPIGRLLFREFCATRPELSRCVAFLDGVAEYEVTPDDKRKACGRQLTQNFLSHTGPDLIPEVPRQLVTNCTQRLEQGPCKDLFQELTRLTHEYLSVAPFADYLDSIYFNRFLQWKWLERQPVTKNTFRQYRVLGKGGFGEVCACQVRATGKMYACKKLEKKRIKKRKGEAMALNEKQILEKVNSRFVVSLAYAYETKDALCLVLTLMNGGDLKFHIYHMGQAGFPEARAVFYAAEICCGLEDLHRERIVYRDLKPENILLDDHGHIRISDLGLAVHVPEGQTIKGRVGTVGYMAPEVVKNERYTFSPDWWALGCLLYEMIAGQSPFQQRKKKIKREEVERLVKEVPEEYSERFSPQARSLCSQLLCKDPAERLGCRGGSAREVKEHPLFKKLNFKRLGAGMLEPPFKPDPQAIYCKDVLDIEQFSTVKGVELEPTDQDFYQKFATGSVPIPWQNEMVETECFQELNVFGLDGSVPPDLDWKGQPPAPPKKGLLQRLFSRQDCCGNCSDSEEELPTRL
Sequence of UniProt O60547 (O60547 whole entry, looked up): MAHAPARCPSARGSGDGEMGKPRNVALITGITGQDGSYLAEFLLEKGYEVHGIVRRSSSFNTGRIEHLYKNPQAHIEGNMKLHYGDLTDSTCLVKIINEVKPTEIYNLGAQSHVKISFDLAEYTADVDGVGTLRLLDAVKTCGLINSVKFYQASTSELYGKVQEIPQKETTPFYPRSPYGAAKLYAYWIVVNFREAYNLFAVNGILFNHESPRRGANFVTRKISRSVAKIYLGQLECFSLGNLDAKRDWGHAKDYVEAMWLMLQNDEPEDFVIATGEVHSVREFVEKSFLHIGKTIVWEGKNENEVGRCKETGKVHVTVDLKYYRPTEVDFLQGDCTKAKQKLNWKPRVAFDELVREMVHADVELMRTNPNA
Sequence of UniProt P49915 (P49915 whole entry, looked up): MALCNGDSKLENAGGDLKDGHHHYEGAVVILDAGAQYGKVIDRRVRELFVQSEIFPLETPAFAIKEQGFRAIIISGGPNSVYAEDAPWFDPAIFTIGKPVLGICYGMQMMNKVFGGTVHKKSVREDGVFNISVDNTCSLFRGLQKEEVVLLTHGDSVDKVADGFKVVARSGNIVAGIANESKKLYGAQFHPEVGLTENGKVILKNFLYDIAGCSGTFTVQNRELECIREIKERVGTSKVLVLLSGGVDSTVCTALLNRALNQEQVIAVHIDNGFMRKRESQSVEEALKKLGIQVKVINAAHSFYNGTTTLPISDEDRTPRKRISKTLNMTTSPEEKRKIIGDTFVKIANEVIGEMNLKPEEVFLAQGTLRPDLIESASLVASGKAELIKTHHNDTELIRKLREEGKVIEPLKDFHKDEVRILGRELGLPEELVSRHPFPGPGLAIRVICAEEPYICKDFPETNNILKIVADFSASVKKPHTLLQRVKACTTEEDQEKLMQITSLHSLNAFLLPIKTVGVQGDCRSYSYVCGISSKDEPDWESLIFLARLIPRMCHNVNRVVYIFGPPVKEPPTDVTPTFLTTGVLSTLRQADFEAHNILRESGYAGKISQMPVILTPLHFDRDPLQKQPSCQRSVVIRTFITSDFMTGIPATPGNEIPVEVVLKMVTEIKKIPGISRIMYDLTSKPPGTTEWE
Sequence of UniProt P82970 (P82970 whole entry, looked up): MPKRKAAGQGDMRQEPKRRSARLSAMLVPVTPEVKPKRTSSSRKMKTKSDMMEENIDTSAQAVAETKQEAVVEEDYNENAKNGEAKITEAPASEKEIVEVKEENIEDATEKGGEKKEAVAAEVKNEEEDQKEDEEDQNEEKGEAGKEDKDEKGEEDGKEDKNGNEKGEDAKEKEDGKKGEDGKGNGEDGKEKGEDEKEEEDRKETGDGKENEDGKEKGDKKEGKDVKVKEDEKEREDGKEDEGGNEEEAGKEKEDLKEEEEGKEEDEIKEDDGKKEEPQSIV

Row | Target | log2 fold change [1] | log2 fold change [2] | log2 fold change [3] | log2 fold change [4] | log2 fold change [5] | log2 fold change [6] | log2 fold change [7] | log2 fold change [8] | log2 fold change [9] | log2 fold change [10]
1 | HAUS5 (UniProt O94927) | -0.036 | -0.017 | -0.071 | 0.05 | 0.044 | -0.098 | -0.002 | 0.032 | -0.042 | -0.029
2 | GON4L (UniProt Q3T8J9) | 0.006 | -0.04 | -0.05 | -0.066 | -0.045 | 0.391 | -0.054 | -0.011 | -0.07 | 0.01
3 | GOLGA6B (UniProt A6NDN3) | -0.105 | -0.061 | -0.193 | -0.105 | 0.121 | 0.109 | 0.027 | -0.381 | -0.04 | 0
4 | KHDRBS1 (UniProt Q07666) | -0.035 | 0.024 | 0.025 | 0.046 | 0.005 | -0.08 | 0.008 | -0.017 | 0.039 | -0.031
5 | IFNGR1 (UniProt P15260) | -0.076 | 0.153 | -0.008 | -0.497 | 0.196 | 0.263 | -0.001 | -0.034 | -0.144 | 0.378
6 | HS1BP3 (UniProt Q53T59) | 0.024 | -0.019 | 0.006 | -0.253 (active) | -0.047 | 0.068 | 0.021 | -0.019 | -0.048 | 0.074
7 | HMGB1 (UniProt P09429) | 0.017 | 0.02 | -0.024 | 0.304 (active) | 0.028 | -0.097 | 0.03 | -0.014 | 0.079 | -0.154
8 | GSK3A (UniProt P49840) | -0.026 | 0.207 | 0.069 | -0.002 | 0.016 | 0.641 (active) | -0.017 | 0.002 | 0.008 | -0.02
9 | GTF2H1 (UniProt P32780) | -0.03 | -0.017 | -0.028 | 0.032 | 0.023 | 0.035 | -0.019 | -0.001 | -0.03 | -0.021
10 | HMGN5 (UniProt P82970) | -0.058 | 0.032 | 0.046 | 0.239 | 0.018 | -0.081 | 0.02 | -0.066 | 0.013 | -0.184
11 | HADHB (UniProt P55084) | 0.1 | 0.067 | 0.073 | -0.041 | 0.037 | 0.138 | 0.016 | 0.218 | 0.014 | -0.093
12 | IGF2BP3 (UniProt O00425) | 0.013 | -0.038 | -0.031 | -0.032 | 0.017 | -0.04 | 0.001 | -0.006 | -0.045 | 0.053
13 | HK1 isoform 2 (UniProt P19367) | 0 | -0.009 | -0.023 | -0.026 | -0.033 | -0.051 | 0.038 | 0.039 | -0.023 | 0.029
14 | IRAK1 (UniProt P51617) | 0.023 | -0.008 | 0.799 (active) | -0.111 | -0.169 | 0.26 | -0.116 | 0.172 | -0.036 | 0.168
15 | IFITM3 (UniProt Q01628) | -0.123 | -0.067 | -0.089 | -0.103 | -0.005 | 0.035 | -0.153 | -0.034 | 0.09 | -0.022
16 | GRK6 isoform 2 (UniProt P43250) | -0.122 | -0.088 | 0.084 | -0.066 | -0.04 | 0.058 | -0.063 | 0.046 | 0.065 | 0.028
17 | KBTBD2 (UniProt Q8IY47) | -0.036 | -0.019 | -0.073 | -0.139 | -0.01 | 0.124 | -0.056 | -0.005 | -0.07 | 0.138
18 | INTS5 (UniProt Q6P9B9) | -0.688 | 0.018 | -0.082 | 0.048 | -0.022 | -0.235 | 0.009 | -0.002 | -0.092 | 0.054
19 | ICAM2 (UniProt P13598) | -0.008 | -0.08 | -0.002 | 0.293 (active) | -0.035 | -0.04 | -0.01 | -0.014 | 0.013 | -0.075
20 | ISY1 isoform 1 (UniProt Q9ULR0) | -0.033 | 0.011 | 0.01 | -0.022 | 0.019 | 0.078 | -0.035 | 0.016 | -0.013 | 0.016
21 | GYPA (UniProt P02724) | 0.074 | -0.01 | 0.017 | 0.528 (active) | 0.013 | -0.197 | -0.02 | -0.033 | 0.229 | -0.234
22 | HNRNPAB isoform 3 (UniProt Q99729) | 0.007 | 0.01 | 0.04 | -0.068 | -0.009 | 0.019 | -0.02 | -0.058 | -0.002 | 0.033
23 | GMDS (UniProt O60547) | -0.019 | -0.035 | -0.01 | 0.004 | 0.012 | -0.013 | -0.016 | 0.018 | 0.001 | -0.021
24 | KHK isoform 2 (UniProt P50053) | -0.066 | -0.015 | -0.032 | 0.248 (active) | 0 | -0.058 | 0.018 | 0.031 | 0.001 | -0.163
25 | KDM6A (UniProt O15550) | 0.033 | 0.046 | 0.003 | -0.028 | 0.032 | 0.009 | 0.01 | 0.022 | 0.002 | 0.013
26 | GMPS (UniProt P49915) | -0.008 | -0.014 | 0.007 | 0.115 | 0.006 | -0.071 | -0.001 | -0.036 | -0.012 | -0.032
27 | GPX4 (UniProt P36969) | -0.037 | -0.03 | -0.01 | 0.041 | -0.008 | -0.065 | 0 | -0.001 | -0.033 | -0.051
28 | GNB1 (UniProt P62873) | 0.054 | -0.022 | -0.106 | -0.114 | 0.003 | 0.04 | -0.023 | 0.079 | 0.123 | 0.04
29 | HSPBAP1 (UniProt Q96EW2) | -0.074 | -0.014 | -0.111 | -0.076 | 0.022 | 0.15 | -0.025 | 0.125 | 0.052 | -0.141
